Experiment [1] in a line: NCI Yeast Anticancer Drug Screen. Data for the rad50 strain (AID 155).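 Also: 0% = growth of vehicle-only cultures of the same strain.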 The conditions noted are these: S. cerevisiae rad50 strain growth inhibition, hits give high values. In short, it runs like this: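 Relative growth inhibition (compound vs vehicle) was measured in yeast with a defined repair-gene alteration.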
Experiment [2] is described as follows: NCI Yeast Anticancer Drug Screen. Data for the mec2-1 strain (AID 157). The conditions noted are these: S. cerevisiae mec2-1 strain, hits give high values. In short, it runs like this:
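Yeast mec2-1 mutant treated with compound. Readout: growth inhibition vs vehicle controls.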

A short description of experiment [3]: NCI Yeast Anticancer Drug Screen. Data for the sgs1 mgt1 strain (AID 161).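 Also: 0% = growth of cultures given vehicle only.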 The conditions noted are these: S. cerevisiae sgs1 mgt1 strain, hits give high values. In short, it runs like this: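 Test agents were incubated with a DNA-repair-mutant yeast strain. Growth was then read and compared against vehicle-treated controls.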
A short description of experiment [4]: NCI Yeast Anticancer Drug Screen. Data for the cln2 rad14 strain (AID 165).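 Also: 0% = growth equal to vehicle treated cultures.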 To be noted: S. cerevisiae cln2 rad14 strain, hits give high values. In short, it runs like this: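 cln2 rad14 yeast strain; compound exposure; growth inhibition read vs vehicle controls.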
Experiment [5] can be described thus: NCI Yeast Anticancer Drug Screen. Data for the bub3 strain (AID 167). To be noted: S. cerevisiae bub3 mutant strain, hits give high values. In short, it runs like this:
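Screening used yeast with an engineered genetic alteration affecting cell cycle control. Compound-exposed cultures were compared with vehicle cultures, and reduced growth was taken as inhibition.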

Experiment [6] in a line: NCI Yeast Anticancer Drug Screen. Data for the mlh1 rad18 strain (AID 175). The conditions noted are these: S. cerevisiae mlh1 rad18 strain growth inhibition, hits give high values. In short, it runs like this:
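Yeast w/ defined DNA-repair lesions; compound exposure; growth vs vehicle controls → % inhibition.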

Where [7] appears, read: at 5.0 µM (retest, dose inferred, filed as 0.5).
[8] abbreviates: at 50.0 µM (retest, dose inferred, filed as 5.0).

The panel holds about 79,000 compounds, 15% with a hit somewhere; the sample as a whole holds those more often. A number with no mark means an inactive call. The source made the active and inactive calls. Rule as the data show it: active = growth inhibition above about 70%; inactive = the rest.

On to `CC(=O)N(C)c1ccc2c(c1)Cc1ccccc1-2`, for which the growth inhibition in experiment [1] (setting [7]) was 2%; in experiment [1] (setting [8]) it was 34%; in experiment [1] (at 50.0 µM), 42.6%; in experiment [2] (setting [7]) it was 1%; in experiment [2] (setting [8]), 21%; in experiment [2] (at 50.0 µM), 27.4%. The growth inhibition in experiment [3] (setting [7]) is 1%; in experiment [3] (setting [8]) it was 36%; in experiment [3] (at 50.0 µM) it was 42.7%; in experiment [4] (setting [7]) it was -2%; in experiment [4] (setting [8]), 16%; in experiment [4] (at 50.0 µM), 14.8%. The growth inhibition was 16% in experiment [5] (setting [7]); 86% (active) in experiment [5] (setting [8]); 58.3% in experiment [5] (at 50.0 µM); -2% in experiment [6] (setting [7]); 30% in experiment [6] (setting [8]); 23.1% in experiment [6] (at 50.0 µM).
Consider `Oc1ccc(O)c2c1N=NC21c2ccccc2Oc2ccccc21`, for which the growth inhibition was 5% in experiment [1] (setting [7]); 86% (active) in experiment [1] (setting [8]); 65.6% in experiment [1] (at 50.0 µM); 7% in experiment [2] (setting [7]); 89% (active) in experiment [2] (setting [8]); 54% in experiment [2] (at 50.0 µM). Further, the growth inhibition is 6% in experiment [3] (setting [7]); 91% (active) in experiment [3] (setting [8]); 83% (active) in experiment [3] (at 50.0 µM); 10% in experiment [4] (setting [7]); 84% (active) in experiment [4] (setting [8]); 86.5% (active) in experiment [4] (at 50.0 µM). The growth inhibition is 5% in experiment [5] (setting [7]); 89% (active) in experiment [5] (setting [8]); 86.6% (active) in experiment [5] (at 50.0 µM); 8% in experiment [6] (setting [7]); 95% (active) in experiment [6] (setting [8]); 90.8% (active) in experiment [6] (at 50.0 µM).
As to `CCCCCCC/C=C\C(=O)O`, the growth inhibition in experiment [1] (setting [7]) was 0%; in experiment [1] (setting [8]), 13%; in experiment [1] (at 50.0 µM), 35.5%; in experiment [2] (setting [7]), 4%; in experiment [2] (setting [8]), 32%; in experiment [2] (at 50.0 µM), 17.9%. The growth inhibition in experiment [3] (setting [7]) is 1%; in experiment [3] (setting [8]), 38%; in experiment [3] (at 50.0 µM), 33.6%; in experiment [4] (setting [7]), 4%; in experiment [4] (setting [8]), 25%; in experiment [4] (at 50.0 µM), 38.9%. Further, the growth inhibition is 5% in experiment [5] (setting [7]); 23% in experiment [5] (setting [8]); 6.4% in experiment [5] (at 50.0 µM); 1% in experiment [6] (setting [7]); 36% in experiment [6] (setting [8]); 74.5% (active) in experiment [6] (at 50.0 µM).
`CC1NS(=O)(=O)N(C)C1=O` (stereo not given): the growth inhibition in experiment [1] (setting [7]) was 3%; in experiment [1] (setting [8]) it was -5%; in experiment [1] (at 50.0 µM), 3.05%; in experiment [2] (setting [7]), 6%; in experiment [2] (setting [8]), 3%; in experiment [2] (at 50.0 µM), 15.6%. Also, the growth inhibition was 5% in experiment [3] (setting [7]); 3% in experiment [3] (setting [8]); -2.2% in experiment [3] (at 50.0 µM); 0% in experiment [4] (setting [7]); -13% in experiment [4] (setting [8]); 36.7% in experiment [4] (at 50.0 µM). The growth inhibition in experiment [5] (setting [7]) is 6%; in experiment [5] (setting [8]), 16%; in experiment [5] (at 50.0 µM), 8.55%; in experiment [6] (setting [7]) it was 2%; in experiment [6] (setting [8]), -9%; in experiment [6] (at 50.0 µM), -1.05%.
As to `CN(NS(=O)(=O)c1cccc([N+](=O)[O-])c1)c1ccccc1`, the growth inhibition was -2% in experiment [1] (setting [7]); 19% in experiment [1] (setting [8]); 98.7% (active) in experiment [1] (at 50.0 µM); 9% in experiment [2] (setting [7]); 6% in experiment [2] (setting [8]); 98.2% (active) in experiment [2] (at 50.0 µM). The growth inhibition in experiment [3] (setting [7]) is -2%; in experiment [3] (setting [8]) it was 6%; in experiment [3] (at 50.0 µM) it was 96.5% (active); in experiment [4] (setting [7]), 5%; in experiment [4] (setting [8]), 16%; in experiment [4] (at 50.0 µM), 95.5% (active). In addition, the growth inhibition was 0% in experiment [5] (setting [7]); 39% in experiment [5] (setting [8]); 98.8% (active) in experiment [5] (at 50.0 µM); -10% in experiment [6] (setting [7]); 41% in experiment [6] (setting [8]); 98.8% (active) in experiment [6] (at 50.0 µM).
`C=COCCN1CCN(CCCN2c3ccccc3Sc3ccc(C(F)(F)F)cc32)CC1`: the growth inhibition in experiment [1] (setting [7]) is -4%; in experiment [1] (setting [8]), 99% (active); in experiment [1] (at 50.0 µM) it was 99.5% (active); in experiment [2] (setting [7]), -4%; in experiment [2] (setting [8]) it was 99% (active); in experiment [2] (at 50.0 µM), 99% (active). Besides, the growth inhibition in experiment [3] (setting [7]) is -1%; in experiment [3] (setting [8]), 99% (active); in experiment [3] (at 50.0 µM), 99.7% (active); in experiment [4] (setting [7]), -2%; in experiment [4] (setting [8]), 99% (active); in experiment [4] (at 50.0 µM) it was 98.7% (active). Further, the growth inhibition was 1% in experiment [5] (setting [7]); 99% (active) in experiment [5] (setting [8]); 98.5% (active) in experiment [5] (at 50.0 µM); 1% in experiment [6] (setting [7]); 99% (active) in experiment [6] (setting [8]); 99.3% (active) in experiment [6] (at 50.0 µM).
Regarding `CC(C)c1cc(C(C)C)c(Cl)c(Cl)c1O` (tested in a mixture with another compound), the growth inhibition in experiment [1] (setting [7]) is 1%; in experiment [1] (setting [8]), 44%; in experiment [1] (at 50.0 µM), 99.3% (active); in experiment [2] (setting [7]), 3%; in experiment [2] (setting [8]), 100% (active); in experiment [2] (at 50.0 µM), 99.5% (active). The growth inhibition was 6% in experiment [3] (setting [7]); 98% (active) in experiment [3] (setting [8]); 99.5% (active) in experiment [3] (at 50.0 µM); 5% in experiment [4] (setting [7]); 73% (active) in experiment [4] (setting [8]); 98.9% (active) in experiment [4] (at 50.0 µM). The growth inhibition in experiment [5] (setting [7]) was 0%; in experiment [5] (setting [8]) it was 77% (active); in experiment [5] (at 50.0 µM), 87.5% (active); in experiment [6] (setting [7]), -1%; in experiment [6] (setting [8]), 14%; in experiment [6] (at 50.0 µM), 84.5% (active).
With `COC(=O)C(Sc1ccc(Cl)cc1)C1SC(=S)N(C)C1=O` (stereo not given), the growth inhibition in experiment [1] (setting [7]) is 34%; in experiment [1] (setting [8]), 99% (active); in experiment [1] (at 50.0 µM), 62%; in experiment [2] (setting [7]), 19%; in experiment [2] (setting [8]), 99% (active); in experiment [2] (at 50.0 µM), 41.5%. Also, the growth inhibition in experiment [3] (setting [7]) was 21%; in experiment [3] (setting [8]), 99% (active); in experiment [3] (at 50.0 µM), 65.9%; in experiment [4] (setting [7]), 27%; in experiment [4] (setting [8]), 99% (active); in experiment [4] (at 50.0 µM) it was 37.2%. The growth inhibition in experiment [5] (setting [7]) is 15%; in experiment [5] (setting [8]), 99% (active); in experiment [5] (at 50.0 µM) it was 84.8% (active); in experiment [6] (setting [7]) it was 38%; in experiment [6] (setting [8]), 98% (active); in experiment [6] (at 50.0 µM) it was 58%.
As for `OCCc1c2ccccc2cc2ccccc12`, the growth inhibition in experiment [1] (setting [7]) is -135%; in experiment [1] (setting [8]), -50%; in experiment [1] (at 50.0 µM) it was 41.5%; in experiment [2] (setting [7]), -44%; in experiment [2] (setting [8]), -41%; in experiment [2] (at 50.0 µM), 10.6%. The growth inhibition in experiment [3] (setting [7]) is -61%; in experiment [3] (setting [8]), -36%; in experiment [3] (at 50.0 µM), 11.7%; in experiment [4] (setting [7]), -52%; in experiment [4] (setting [8]) it was -48%; in experiment [4] (at 50.0 µM), 11.8%. Moreover, the growth inhibition in experiment [5] (setting [7]) is -60%; in experiment [5] (setting [8]), -43%; in experiment [5] (at 50.0 µM), 3.35%; in experiment [6] (setting [7]), -127%; in experiment [6] (setting [8]) it was -74%; in experiment [6] (at 50.0 µM) it was 59.8%.
As to `CC(CN(C)C)C(/C=C/c1ccc(Cl)cc1)=N\NC(=O)c1ccccc1` (stereo not given), the growth inhibition is 3% in experiment [1] (setting [7]); 15% in experiment [1] (setting [8]); 17.6% in experiment [1] (at 50.0 µM); 2% in experiment [2] (setting [7]); 12% in experiment [2] (setting [8]); -4.45% in experiment [2] (at 50.0 µM). In addition, the growth inhibition was 1% in experiment [3] (setting [7]); -3% in experiment [3] (setting [8]); -15.3% in experiment [3] (at 50.0 µM); 2% in experiment [4] (setting [7]); 6% in experiment [4] (setting [8]); -1.65% in experiment [4] (at 50.0 µM). Moreover, the growth inhibition in experiment [5] (setting [7]) is -3%; in experiment [5] (setting [8]) it was -10%; in experiment [5] (at 50.0 µM), -11.9%; in experiment [6] (setting [7]), 3%; in experiment [6] (setting [8]), -36%; in experiment [6] (at 50.0 µM), 27.2%.

The values are drawn from PubChem BioAssay (NCI).
